High-throughput results: PubChem BioAssay, National Center for Advancing Translational Sciences (NCATS)
Pf growth 96h: P. falciparum growth inhibition at 96 hours; P. falciparum luciferase reporter growth, 96 h; AID 504834; actives 6.9% (n = 320,000); Potency, µM (titrated, usually from 28.7 µM), usual class: inhibitors
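P. falciparum expressing integrated firefly luciferase, in erythrocytes at 2% hematocrit, 0.05% parasitemia, incubated with compounds 96 h at 37 C, 5% CO2. Growth inhibition read as loss of luminescence; two-generation exposure targets delayed-death apicoplast inhibitors.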
Pf growth 48h: inhibits P. falciparum growth in the first generation, 48 h; P. falciparum luciferase growth in erythrocytes, 48 h; Potency, µM (highest dose often 28.7 µM), hits mostly inhibitors; AID 504832; actives 5.9% (n = 310,000)
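Firefly luciferase activity from engineered P. falciparum reports growth; inhibitors lower the luminescent signal. Cultures contained 2% hematocrit erythrocytes at 0.1% final parasitemia.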
Sm TGR block: blocks Schistosoma mansoni thioredoxin glutathione reductase | AID 485364 | purified TGR, DTNB reduction, TNB absorbance 405 nm | actives 3% (n = 360,000) | Q962Y6 | Potency, µM (titrated, usually from 114 µM), actives largely listed as inhibitors; note: nearly all actives have a fitted effect of over 60% in size
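TGR 20 nM + NADPH 100 uM (dispensed conc.), cpd preinc 15 min RT; start with NADPH (500 uM addition) then DTNB (15 mM addition). Kinetic TNB absorbance, 405 nm filter. Four-parameter Hill fit across titration.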
Giardia FBPA inh: Giardia lamblia aldolase inhibition; A8B2U2; purified Giardia FBPA; Potency, µM (doses to about 59.6 µM), usual class: inhibitors; actives 0.71% (n = 290,000); AID 2451; note: nearly all actives have a fitted effect of over 55% in size
Target sequence (A8B2U2 whole entry, looked up): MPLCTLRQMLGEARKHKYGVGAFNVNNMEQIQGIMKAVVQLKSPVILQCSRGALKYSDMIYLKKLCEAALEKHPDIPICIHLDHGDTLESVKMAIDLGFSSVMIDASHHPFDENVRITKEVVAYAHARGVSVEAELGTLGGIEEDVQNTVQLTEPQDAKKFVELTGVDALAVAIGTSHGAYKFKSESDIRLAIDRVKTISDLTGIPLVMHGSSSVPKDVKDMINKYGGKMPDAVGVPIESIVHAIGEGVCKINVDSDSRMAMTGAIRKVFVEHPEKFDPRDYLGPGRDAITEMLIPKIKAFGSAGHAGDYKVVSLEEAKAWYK
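Giardia FBPA (40 nM reagent) was preincubated 10 min at RT with compound (up to 57.5 uM final), then substrate plus GAPDH/TPI/NAD/arsenate coupling system with diaphorase/resazurin was added; resorufin fluorescence (525/598 nm) was read after 20 min.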
HCMV antiviral: blocks human cytomegalovirus replication | activity change, negative = inhibition, % at 57.5 µM | HFF cells, HCMV-luciferase reporter, 72 h; stronger effect = lower value | actives 4.5% (n = 410,000); in the data active = activity change below about -60%; inconclusive = no clear call, values can overlap the other calls; inactive = above about -39%
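Inhibition of viral replication was scored as loss of reporter luminescence in HFFs infected with HCMV-luciferase (MOI 1 PFU/cell) for 72 h; compounds tested at 2 doses, normalized to buffer and Salinomycin controls.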
Hits are given with their value; 0 = inactive; ? = inconclusive; - = not tested or not shown. Compounds with a hit are over-represented: about 14% of the library has one in this group of screens. Unless noted, calls come from the whole dose curve; as a rule, active = well fitted curve in the direction sought with a large enough effect; inconclusive = small, poorly fitted or top-dose-only effect, or another doubt; inactive = no such curve, though single readings can be large; an effect the other way counts as inactive or inconclusive.

SMILES | Pf growth 96h | Pf growth 48h | Sm TGR block | Giardia FBPA inh | HCMV antiviral
COc1ccc(S(=O)(=O)N(CC(C)C)CC(C)C)c2cccnc12 | 0 | - | 0 | 0 | 0
Oc1ccc(CN2CCC(Cc3ccccc3)CC2)c2cccnc12 | 0 | ? | 7.9µM | 0 | -101
CCOC(=O)c1c(-c2ccc(C)o2)csc1NC(=O)COC(=O)c1ccc(NC(N)=O)cc1 | - | 8.3µM | 10µM | 0 | 0
CCn1cc(C(=O)Nc2ccc(NC(=O)c3ccco3)cc2)c(=O)c2ccc(C)nc21 | 6.6µM | 0 | 0 | 0 | 0
CC(C)(C)c1ccc(-c2nc(C#N)c(NCCCn3ccnc3)o2)cc1 | 8.3µM | ? | 0 | 0 | 0
Cc1ccc(/C=C/C(=O)N2CCN(Cc3ccccc3)CC2)o1 | 0 | 0 | 14.1µM | 0 | 0
CC(Oc1cccc(Cl)c1)C(=O)Nc1ccccc1C(=O)N1CCCCC1 (centres undefined) | 0 | 0 | 0 | - | 0
CCCCNc1c(-c2ccc(OC)c(SC(C)CC)c2)nc2ccc(Cl)cn12 (centres undefined) | - | - | - | - | 0
Cc1cccc(-n2c(C)nc3ccccc3c2=O)n1 | 5.2µM | 0 | 0 | 0 | 0
Cc1nn(C)c(Oc2ccccc2)c1CCNC(=O)CC(C)C | 0 | 0 | - | 0 | 0
Cc1ccc(OCc2nc(C#N)c(NCCCn3ccnc3)o2)cc1 | - | 0 | 0 | 0 | 0
COc1ccc(C(=O)CCC(=O)Nc2cc(C)ccc2C)cc1 | - | - | 0 | - | 0
COC(=O)c1ccc(CN(Cc2ccc(OC)c(OC)c2)S(=O)(=O)c2ccc(F)c(C(=O)Nc3cc(C)ccc3C)c2)cc1 | - | - | 0 | - | 0
CN(C)S(=O)(=O)c1ccc(Cl)c(NC(=O)CSc2nc3c(cc2C#N)C(=O)CC(C)(C)C3)c1 | ? | ? | 0 | 0 | ?
Cc1c(-c2cccs2)[n+](=O)c2c(n1[O-])CCCCC2 | 10µM | 0 | 0 | 0 | 0
Cc1nc(-c2cc(-c3nc(-c4ccc(C(F)(F)F)cc4)no3)no2)cs1 | 0 | 0.66µM | 0 | 0 | 0
CCOc1ccc(CCNC(=O)COC(=O)/C=C/c2ccco2)cc1OCC | 7.38µM | 8.28µM | 0 | - | 0
CC(C)C(C(=O)Nc1ccncc1)c1ccc(Cl)cc1 (centres undefined) | 1.5µM | 3.3µM | 0 | - | 0
O=C(CSc1c2c(nc3cc(Cl)ccc13)CCCC2)NCc1ccco1 | 0 | 0 | 89µM | 0 | 0
COc1ccc(NC(=O)/C=C/c2ccccc2)cn1 | 0 | 0 | 0 | 0 | 0
Cn1c(=O)n(Cc2ccccc2F)c(=O)c2c1nc1n2CCN1Cc1ccco1 | 8.3µM | ? | 0 | 0 | 0
CCCCCCSc1ccc([C@@H]2[C@@H]3C(=O)N(C)C(=O)[C@@H]3[C@]3(C(=O)OC)CCCCN23)cc1OC | 5.86µM | 3.29µM | 0 | - | 0
CCC1CCCCN1S(=O)(=O)c1ccc(NC(=O)c2cccs2)cc1 (centres undefined) | 0 | 2.3µM | 0 | 0 | 0
Cc1ccc(C)c(NC(=O)CCc2ccc(C)o2)c1 | ? | 0 | 0 | 0 | 0
CCc1nnc(NC(=O)CCc2ccc(C)o2)s1 | 0 | - | 0 | 0 | 0
SMILES | Pf growth 96h | Pf growth 48h | Sm TGR block | Giardia FBPA inh | HCMV antiviral
Cc1cccc(OCCn2c(-c3ccco3)nc3ccccc32)c1 | ? | ? | ? | - | 0
Cc1ccc(Cl)cc1N1CCN(C(=O)COc2ccc(S(=O)(=O)NC(C)C)cc2)CC1 | ? | - | 0 | 0 | -89
Cc1ccc(-c2csc(NC(=O)c3ccc([N+](=O)[O-])o3)n2)cc1 | 2.6µM | 13µM | 0 | 0 | 0
Cc1nc(N2CCN(c3ccccn3)CC2)c2c(C)c(C(=O)Nc3ccc(F)cc3F)sc2n1 | 0 | 8.3µM | 0 | 0 | 0
Cc1ccc(-n2ncc(C(=O)Nc3c(Cl)cccc3Cl)c2C2CCNCC2)cc1 | - | - | 0 | - | ?
O=C1NC(=O)C2(Cc3ccccc3N3CCCC32)C(=O)N1 (centres undefined) | 0 | - | 0 | 0 | 0
CN1C(=O)C(C)(C)c2cc(S(=O)(=O)N3CCC(C(=O)NCc4ccc(Cl)cc4)CC3)ccc21 | ? | ? | 0 | 0 | 0
NS(=O)(=O)c1ccc(CNC(=S)NCc2ccc(F)cc2)cc1 | 10.4µM | 0 | 0 | 0 | 0
OC1c2cc(Cl)ccc2-c2c(Cl)cc(Cl)cc21 (centres undefined) | - | - | - | - | 0
CCOc1cc(CNc2cccc3[nH]c(C)nc23)ccc1OC | 0 | 11.7µM | 0 | ? | 0
O=C(CC1(CC(=O)N2CCOCC2)CCCC1)Nc1ccc(F)cc1 | - | - | - | - | 0
COc1ccc(N2CCN(C(=O)CCc3nnc4ccc(N5CCCC5)nn34)CC2)cc1 | 11.7µM | ? | 0 | - | 0
Cc1cc(Cl)ccc1NC(=O)Cn1nnc2sc(-c3ccccc3)cc2c1=O | - | - | 0 | - | 0
CC(=O)n1cc([C@H]2C=C(C(=O)NCc3ccccc3)O[C@@H](OCCCCO)C2)c2ccccc21 | ? | 5.86µM | ? | ? | 0
CCOC(=O)C(CC)Sc1ncnc2nc[nH]c12 (centres undefined) | 10µM | 0 | 0 | ? | 0
O=C(NC[C@@H]1CCCCN1)c1cc(OCC(F)(F)F)ccc1OCC(F)(F)F | - | - | - | 0 | -
Cn1c(=O)c(=O)n(C)c2cc(N3CCCC3)c(NS(=O)(=O)c3ccc(F)cc3)cc21 | ? | 0 | ? | 0 | 0
CCC(c1nnnn1CCc1ccccc1)N(Cc1ccco1)Cc1cc2cc(C)cc(C)c2[nH]c1=O (centres undefined) | 0 | 11.7µM | 56.2µM | 0 | -70.6
NC1=NC[C@@H](Cc2ccc(O)cc2)N1CCc1cccc2ccccc12 | 1.9µM | 5.9µM | 0 | 0 | 0
Brc1ccc(-c2cc3c(N4CCN(c5ccccc5)CC4)nccn3n2)cc1 | - | - | 0 | - | 0
COc1ccc(C(=O)Nc2nnc(SCc3cc(=O)n4cc(Cl)ccc4n3)s2)cc1 | - | - | 0 | - | 0
CN1CCN(c2ccc(NC(=O)COc3ccccc3Cl)cc2)CC1 | 0 | 0 | 0 | 0 | 0
